Screening data deposited in PubChem by several laboratories.
Efflux pump mplx = blocks antifungal efflux pumps in multiplex yeast assay. S. cerevisiae Candida pump triplex, Nile Red efflux. inhibition, % at 10 µM. 330,000 tested, 0.44% active;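 active = plate passing quality check with inhibition over a set limit, or well fluorescence over plate mean plus 4 SD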;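 also: Nile Red retained in pooled yeast measured as flow cytometry median fluorescence; 0% = buffer negative control and 100% = Enniatin B positive control; higher means more Nile Red kept so more efflux inhibition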
AI-2 QS mod = Vibrio harveyi AI-2 quorum sensing modulation; Vibrio harveyi JMH597 AI-2 luminescence/OD600 ratio, 9 h; stronger effect = lower value; strain lacks LuxN and CqsS sensors; 0 = neutral-control median; activity change, % at 7.5 µM; 300,000 tested, 0.4% active; in the data active = activity change below about -75%, passing the limit was not always enough;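 also: luminescence divided by OD600 gain over 9 h not by final OD600 alone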
ATG4B inhibitor = ATG4B (human) cysteine protease inhibition. Q9Y4P1. ATG4B cleavage of LC3-PLA2, NBD-HPC fluorescence, 1 h. inhibition, % at 8.33 µM. 340,000 tested, 0.51% active. AID 504462; in the data active = inhibition above about 40%
Target sequence (Q9Y4P1 whole entry, looked up): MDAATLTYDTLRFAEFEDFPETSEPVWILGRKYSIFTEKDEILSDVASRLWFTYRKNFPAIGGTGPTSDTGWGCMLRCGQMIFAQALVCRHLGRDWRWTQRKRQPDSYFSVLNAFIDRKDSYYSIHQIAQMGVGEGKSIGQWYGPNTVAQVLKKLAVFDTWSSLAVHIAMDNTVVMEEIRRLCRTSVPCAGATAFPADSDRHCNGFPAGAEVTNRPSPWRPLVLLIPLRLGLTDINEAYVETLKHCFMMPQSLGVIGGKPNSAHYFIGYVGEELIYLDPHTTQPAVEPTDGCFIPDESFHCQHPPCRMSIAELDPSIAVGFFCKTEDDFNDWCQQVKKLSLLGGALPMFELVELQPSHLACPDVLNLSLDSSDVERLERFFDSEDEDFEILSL
V-ATPase pH = alters yeast V-ATPase proton transport | S. cerevisiae, pHLuorin cytosolic pH fluorescence | response, % at 10 µM | 350,000 tested, 0.37% active | AID 504577; in the data active = response mostly above about 7.3%, no sharp cut-off; inactive = mostly below about 5.4%; also: actives read high
Mot1-301 SUMO = inhibitors of SUMOylation pathway: yeast Mot1-301 growth rescue; S. cerevisiae Mot1-301 growth rescue, ATP luminescence, 38.5C; percent above DMSO median, 100 means doubled; 320,000 tested, 1% active; growth rescue, % at 18.8 µM; AID 2716;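 active = every valid replicate shows activation above 250% relative to neutral control wells; inactive = the rest, any valid replicate at or below 250%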;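 also: OY570 slx delta 5 strain wells were the positive control but not used for scaling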
Cmpd fluor yeast = compound fluorescence in yeast efflux pump counter-screen | shares compounds with Efflux pump mplx | S. cerevisiae AD/pABC3, flow cytometry | fluorescence ratio to DMSO, % at 10 µM | 1,700 tested, 4% active;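 active = fluorescence ratio to DMSO above its plate's cutoff, the plate mean ratio plus 5 SD, cut at about 210% in these data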;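 also: unstained yeast with no Nile Red so the signal is compound autofluorescence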
Mdr1 pump inh = inhibitors of Candida albicans Mdr1 efflux pump. shares compounds with Efflux pump mplx. S. cerevisiae AD/CaMDR1, Nile Red efflux, flow cytometry. inhibition, % at 10 µM. 1,700 tested, 1% active; in the data active = inhibition above about 26%;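 also: 0% = DMSO vehicle and 100% = reference inhibitor; higher means more Nile Red retained so more efflux inhibition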
Cdr2 pump inh = blocks the Candida albicans Cdr2 efflux pump in yeast; shares compounds with Efflux pump mplx; S. cerevisiae AD/CaCDR2, Nile Red retention, flow cytometry; Nile Red retention ratio vs DMSO, % at 10 µM; 1,700 tested, 4% active; in the data active = Nile Red retention ratio vs DMSO above about 190%;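 also: higher ratio means more blocking of Cdr2 efflux of the dye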
CaCdr1 efflux inh = blocks the Candida albicans Cdr1 efflux pump in yeast; shares compounds with Efflux pump mplx; S. cerevisiae AD/CaCDR1, Nile Red efflux, flow cytometry; inhibition, % at 10 µM; 1,700 tested, 1% active; AID 588522;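 active = inhibition above the screen-wide mean plus twice its standard deviation, cut at about 32% in these data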
Starred values were filed as active, the others as inactive; nt = no result given. Sampled rows, rich in hits. Any-hit rate of the full collection: about 2.5%.

SMILES	Efflux pump mplx	AI-2 QS mod	ATG4B inhibitor	V-ATPase pH	Mot1-301 SUMO	Cmpd fluor yeast	Mdr1 pump inh	Cdr2 pump inh	CaCdr1 efflux inh
Cc1ccc(CS(=O)(=O)Cc2ccc(C(=O)NC3CCCC3)o2)cc1	0	31	-6	-2	263	nt	nt	nt	nt
Cc1ccc(NC(=S)NC(=O)c2ccccc2)cc1NC(=S)NC(=O)c1ccccc1	0.7*	6	-2	-3	19	105	0	97	0
COc1ccc(CNC(=O)C(C)n2nc(C)c3c(C)n(-c4ccc(C)cc4)nc3c2=O)cc1 (configuration not stated)	0	20	5	2	15	105	0	102	0
COc1ccc(/C=C(\C#N)C(=O)Nc2cc(S(=O)(=O)N3CCCCC3)ccc2N2CCCCC2)cc1	0.5*	31	2	2	-10	126	0	114	0
S=C(NCc1ccccc1)N1CCc2ccccc2C1	0	-24	4	3	nt	93	0	100	0
O=C(CSc1nnc(Cc2cccs2)n1-c1ccccc1)Nc1ccc2c(c1)OCCO2	0	25	-4	7	5	126	2	112	1
N#CC(C#N)=C1C=C2C=C(N3CCCCC3)CCC2CC1 (configuration not stated)	9.3*	nt	-274	nt	64	179	1	232*	1
CC1Cc2ccccc2N1S(=O)(=O)c1cccc(C(=O)N2CCCCC2)c1 (configuration not stated)	nt	nt	-4	-5	nt	nt	nt	nt	nt
COC(=O)c1ccccc1S(=O)(=O)N1CCC(C(=O)NCc2ccco2)CC1	0	nt	-4	3	-8	nt	nt	nt	nt
Cc1ccc(C)c(NC(=O)CN(C)C(=O)C2CCN(C(=O)Nc3ccccc3)CC2)c1	0	-4	-1	1	6	nt	nt	nt	nt
CSc1ccc(Cl)c(C(=O)OCC(=O)N2CCN(c3ccccc3)CC2)c1	nt	nt	-15	2	nt	nt	nt	nt	nt
COc1ccc(/C(C#N)=C/c2ccccn2)cc1	1.4*	18	-4	2	-9	105	0	112	0
NC1=NC[C@@H](Cc2ccc(O)cc2)N1CCc1cccc(F)c1	0	34	2	2	-22	109	0	98	0
COc1ccc(S(=O)(=O)N2CCN(C(c3ccccc3)c3ccccc3)CC2)cc1NC(C)=O	1	29	-5	3	10	nt	nt	nt	nt
Cc1ccc(NC(=O)CCC(=O)N/N=C/c2cc([N+](=O)[O-])ccc2O)cc1	0	20	20	-1	1	nt	nt	nt	nt
CCOc1ccc(NC(=O)CCNC(=O)C2CCN(S(=O)(=O)c3ccccc3)CC2)cc1	0	8	-1	-1	39	nt	nt	nt	nt
CCCSc1cc(N2CCN(C)CC2)nc(-c2ccc(OC)cc2)n1	1	10	3	-1	nt	82	0	89	0
COc1ccc(CNC(=O)CNC(=O)N2CC(=O)Nc3ccccc32)cc1	0	7	7	1	-11	nt	nt	nt	nt
O=c1[nH]c(C2CCN(S(=O)(=O)c3ccc4c(c3)OCCO4)CC2)nc2c1nnn2Cc1cccc(F)c1	3.2*	11	-11	7	-17	108	0	106	1
COc1ccc(-c2cc(=O)c3ccccc3o2)cc1	0	24	-1	-1	-1	nt	nt	nt	nt
O=C(CN1C(=O)CC(c2ccco2)Sc2ccccc21)Nc1ccccc1F (configuration not stated)	0	9	17	1	-7	nt	nt	nt	nt
COc1ccc(-c2cc(=O)[nH]c3ccccc23)cc1	0	nt	-3	-1	2	nt	nt	nt	nt
O=C(N/N=C/c1cccc(C(F)(F)F)c1)c1ccccc1O	0	30	-2	-1	62	nt	nt	nt	nt
COc1cccc(C(=O)COc2ccc3c(C)c(Cc4ccccc4)c(=O)oc3c2)c1	7.5*	-18	-2	3	-7	103	0	96	0
COc1ccc(OC)c(-c2nn(-c3ccccc3)cc2C(=O)NCC(c2ccco2)N2CCCC2)c1 (configuration not stated)	0	nt	0	-3	-17	nt	nt	nt	nt
SMILES	Efflux pump mplx	AI-2 QS mod	ATG4B inhibitor	V-ATPase pH	Mot1-301 SUMO	Cmpd fluor yeast	Mdr1 pump inh	Cdr2 pump inh	CaCdr1 efflux inh
COc1ccc(-n2cc(-c3ccccc3)c3c(NN4CCOCC4)ncnc32)cc1	2.5*	7	-5	0	-13	109	0	106	0
CNC[C@H]1Oc2ccc(NC(=O)C3CCCCC3)cc2CC(=O)N([C@H](C)CO)C[C@@H]1C	0	nt	1	-1	-5	nt	nt	nt	nt
CN(CC(=O)Nc1ccc(Cl)c(C(F)(F)F)c1)C(=O)C1(c2ccccc2)CC1	0	1	2	8	9	nt	nt	nt	nt
COc1ccc(OC)c(NC(=O)C2CCCNC2=O)c1 (configuration not stated)	0	21	-2	2	9	nt	nt	nt	nt
N#Cc1cc(C(=O)c2cc(F)ccc2O)cn(-c2nccs2)c1=O	6.7*	20	10	0	-10	210*	2	95	1
COc1ccc([C@H]2[C@H](C(=O)C(C)(C)C)N3N=Cc4ccccc4C3[C@]23N=C(c2ccccc2)OC3=O)cc1OC (some centres not stated)	0	nt	-11	0	-11	nt	nt	nt	nt
COC(=O)/C(=C(/F)Sc1cc(C)c(O)c(C)c1)C(F)(F)F	0	20	1	-1	-12	nt	nt	nt	nt
COc1ccc(CNC(=O)C(=O)NCC2OCCN2S(=O)(=O)c2ccccc2)cc1 (configuration not stated)	-1	9	0	1	65	102	1	100	0
Cc1ccc(C)c(C(=O)COC(=O)c2ccc(C)c(S(=O)(=O)N3CCOCC3)c2)c1	1.1*	nt	1	-7	25	87	0	95	0
Cc1nn(Cc2cccc(C(=O)NC34CC5CC(CC(C5)C3)C4)c2)c(C)c1Br	0.3*	3	1	2	107	108	0	102	0
CCN(CC)S(=O)(=O)c1ccc(N2CCOCC2)c(NC(=O)c2cnccn2)c1	0	21	-6	-3	13	nt	nt	nt	nt
CCOC(=O)c1ccc(NC(=O)C(C)N2C(=O)c3ccccc3C2=O)cc1 (configuration not stated)	0	21	-8	-2	-10	nt	nt	nt	nt
CCCn1c(NC(=O)c2ccccc2)nc2ccccc21	0	9	20	2	-10	nt	nt	nt	nt
O=[N+]([O-])c1cc(/C=N\Nc2ccccn2)ccc1Cl	0.9*	-4	-1	-1	-3	108	0	197*	0
